Tau ThT inhib: inhibitors of human tau fibril formation, thioflavin T binding; Potency, µM (titrated, usually from 57.4 µM), inactives show top-dose activity, negative = inhibition, usual class: inhibitors; recombinant tau K18 P301L, heparin-induced fibrillization, ThT fluorescence; actives 2.1% (n = 270,000); AID 1460; also: nearly all actives have a fitted effect of over 55% in size
Target sequence (P10636 561-689 P618L limits assumed): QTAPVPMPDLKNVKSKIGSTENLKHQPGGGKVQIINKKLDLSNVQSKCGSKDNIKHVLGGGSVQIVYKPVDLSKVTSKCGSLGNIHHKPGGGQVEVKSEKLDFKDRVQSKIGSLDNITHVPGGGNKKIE
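Tau K18 P301L fragment (15 uM unlabeled plus 0.24 uM Alexa 594-labeled) in 100 mM sodium acetate pH 7 with compound, fibrillization induced by 20 uM heparin for 6 hr at 37 C. Thioflavin T (30 uM) added, fluorescence read after 1 hr (ex 450, em 510 nm).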
Tau fibril FP: inhibitors of human tau fibril formation; actives 0.39% (n = 280,000); AID 1468; K18 P301L tau heparin fibrillization, Alexa594 FP, 6 h; Potency, µM (top dose mostly 57.7 µM), for the others: top-dose activity, negative = inhibition, actives largely listed as inhibitors; P10636; also: nearly all actives have a fitted effect of over 55% in size
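Recombinant K18 P301L […], labeled with Alexa 594 at 0.24 uM over 15 uM unlabeled; heparin inducer 20 uM final; 37 C, 6 hr; FP endpoint.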
Tau fluor cs: counter-screen for tau fibril formation inhibitors. tau K18 P301L Alexa594 fluorescence, heparin fibrillization. Potency, µM (highest dose often 57.7 µM), for inactives: at the highest dose activity change, negative = decrease. actives 0.93% (n = 280,000). AID 1463; also: nearly all actives have a fitted effect of over 55% in size
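Human tau K18 P301L (15 uM unlabeled, 0.24 uM Alexa 594-labeled) in 100 mM sodium acetate pH 7 with 20 uM heparin, 6 hr at 37 C. ThT 30 uM added, 1 hr ambient; Alexa 594 FP and total fluorescence read at 555/632 nm.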
Luc counter: counter-screen: inhibitors of Kinase-Glo firefly luciferase. Q27757. AID 1379. Potency, µM (top dose mostly 38.3 µM), for the others: at the top dose activity change, negative = inhibition, usual class: inhibitors. actives 0.28% (n = 200,000). Kinase-Glo luciferase, ATP luminescence, 8 min; also: nearly all actives have a fitted effect of over 60% in size
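Kinase-Glo luciferase light output from ATP and luciferin was measured with 10 uM ATP, within the enzyme's linear range. Buffer: 50 mM imidazole pH 7.2, 50 mM KCl, 7 mM MgCl2, 0.01% Tween 20, 0.05% BSA; luminescence read after 8 min at ambient temperature.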
NPSR antag: neuropeptide S receptor (human) antagonism, cAMP; Q6W5P4; CHO-NPSR cells, cAMP TR-FRET, antagonist mode; Potency, µM (doses to about 38.3 µM), for inactives: top-dose activity change, negative = inhibition, actives largely listed as inhibitors; actives 1% (n = 220,000); AID 1461; also: nearly all actives have a fitted effect of over 50% in size
Target sequence (Q6W5P4 whole entry, looked up): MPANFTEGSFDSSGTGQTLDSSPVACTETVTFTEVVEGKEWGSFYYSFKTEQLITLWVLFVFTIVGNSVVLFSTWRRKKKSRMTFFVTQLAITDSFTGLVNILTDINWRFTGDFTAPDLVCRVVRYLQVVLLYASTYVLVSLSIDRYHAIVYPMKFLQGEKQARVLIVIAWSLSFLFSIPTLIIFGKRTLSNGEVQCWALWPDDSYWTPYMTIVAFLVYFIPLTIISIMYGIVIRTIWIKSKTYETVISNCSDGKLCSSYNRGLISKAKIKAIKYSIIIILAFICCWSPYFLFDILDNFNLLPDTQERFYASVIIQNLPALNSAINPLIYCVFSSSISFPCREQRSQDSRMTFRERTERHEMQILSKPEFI
Numbers without * were called inactive; ? = inconclusive; · = no result shown; [ ] = another dose, or the depositor's remark. Shown are actives, neighbours in structure and some others; about 3.3% of the full set was active somewhere. Calls follow the shape of the dose curve; as a rule, active = well fitted curve in the direction sought with a large enough effect; inconclusive = small, poorly fitted or top-dose-only effect, or another doubt; inactive = no such curve, though single readings can be large; an effect the other way counts as inactive or inconclusive. % is scaled to controls: 0 for no effect and ±100 for the full control effect; potency is read from the fitted curve at half-maximal effect.

SMILES	Tau ThT inhib	Tau fibril FP	Tau fluor cs	Luc counter	NPSR antag
CC(=O)NC1=NC(=O)/C(=C/c2cn(C(C)=O)nc2-c2ccccc2)S1	28µM*	?	-22%	-3%	-30%
CCOc1ccc(/C=N/Nc2ccccn2)cc1OC	?	5%	-14%	-4%	-9%
O=C(O)c1cccc(N/N=C/c2cc(Br)cc(Br)c2O)c1	11µM*	?	18µM*[quencher]	-3%	-2%
CC1(C)c2ccccc2N2CC(=O)N(CC(N)=O)C21C (stereo not drawn)	?	?	32µM*[fluorescent]	-6%	2%[46.1 µM]
COc1ccc(C(c2c(O)ccc3ccccc23)N2CCOCC2)c(OC)c1 (stereo not drawn)	11µM*	-1%	-26%	11%	?
COc1ccc(-c2c(-c3ccc(OCC(=O)NN)cc3O)n[nH]c2C(F)(F)F)cc1	?	?	22µM*[quencher]	1%	3%
Cc1ccc(C)c2[nH]c(=O)c(C(c3nnnn3Cc3ccccc3)N3CCc4ccccc4C3)cc12 (stereo not drawn)	22µM*	?	-21%	-5%	-17%[46.1 µM]
COC(=O)c1ccc(N2CCN(CC(=O)c3ccc(-c4ccccc4)cc3)CC2)c([N+](=O)[O-])c1	?	1%	-10%	4%	-14%[46.1 µM]
CC(=O)Nc1cccc(C(=O)/C=C/c2ccc(N(C)C)cc2)c1	25µM*	0%	16µM*[quencher]	2%	-15%
Cc1ccc(C(=O)Nc2ccc3nc(N4CCCCC4)cc(C)c3c2)cc1F	11%	1%	4%	·	·
CCOC(=O)c1ccccc1NC(=O)NCc1cccn1Cc1ccc(F)cc1	?	-4%	-4%	·	·
Cc1nc2c(c(C)c1CCC(=O)N1CCN(c3ccccc3)CC1)c(=O)n(C)c(=O)n2C	-8%	-6%	-14%	·	·
COc1cccc(CNc2ccc(N3CCC(C)CC3)cc2)c1OC	18µM*	?	?	1%	-8%[46.1 µM]
CCOC(=O)c1sc(=NC(=O)c2ccc(C)c(C)c2)n(C)c1C	-10%	-4%	-4%	0%	32%
COC(=O)c1sc2cccc(F)c2c1S(=O)(=O)NCc1ccccc1Cl	6%	-8%	-12%	·	·
COc1ccccc1-c1cn[nH]c1-c1ccc(OCc2ccccc2)cc1O	-13%	?	11µM*[quencher]	·	-26%
COc1ccc(-c2[nH]c3ccccc3c2SCCNC(=O)c2cc(OC)c(OC)c(OC)c2)cc1	?	13%	7.1µM*[quencher]	·	·
Cc1ccc(-c2csc(=Nc3ccccc3)n2Cc2ccc3c(c2)OCO3)cc1C	-13%	5%	-28%	·	·
O=C(Nc1ccc([N+](=O)[O-])cc1)Nc1ccc2[nH]c(=O)[nH]c2c1	8.9µM*	23%	8.9µM*[quencher]	-1%	2%
CN(CCO)c1cc(Sc2nc3ccccc3s2)c2nonc2c1[N+](=O)[O-]	28µM*	-14%	?	-1%	-10%[46.1 µM]
Cc1ccc(N2C(=O)/C(=C\c3ccco3)SC2=S)cc1	-13%	-2%	-18%	-8%	-20%[46.1 µM]
CCOC(=O)c1c(C)[nH]c(CCC(=O)Nc2ccc(Cl)cc2C)c1C	-14%	0%	-22%	·	·
COc1ccc2[nH]c(-c3ccccc3)cc2c1	?	9%	13µM*[quencher]	·	-12%
CCN1C(=O)c2ccccc2Sc2ccc(NC(=O)COc3ccc(Cl)cc3)cc21	-2%	?	?	·	·
CC(C)(C)C(=O)C(Cl)C(=O)Nc1ccccc1 (stereo not drawn)	7.1µM*	?	-12%	·	-20%
CSc1nnc(C)c(/C=C/Nc2ccc(F)cc2F)n1	25µM*	-3%	-11%	-1%	-5%
COC(=O)c1ccc(C2Nc3cccc4cccc(c34)N2)cc1	14µM*	?	14µM*[quencher]	-2%	-32%
CC(=O)Nc1nonc1-c1nnc(SCC(=O)Nc2ccc(C)cc2C)n1C	-6%	-2%	-12%	·	·
Cc1ccc(C(=O)N2CCN(Cc3cc(=O)n4nc(-c5ccccc5)sc4n3)CC2)cc1	?	-1%	1%	·	·

Compound activity as filed in PubChem.
